Drawing on PubChem BioAssay AID697 (Columbia University Molecular Screening Center, 2007), this text covers activation for 52 compounds.

Out of some 96,000 compounds screened, about 100 (0.1%) were called active.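 Rule for the calls: active = activation at 2 µM above a set limit, the mean plus 5 SD (cut at about 37% in these data); inactive = the rest.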 The sample as a whole holds a higher share of actives than the screen did.

The target in this experiment is Tyrosine-protein phosphatase non-receptor type 22 (Homo sapiens) (UniProt Q9Y2R2). In words: LYP phosphatase activators, primary screen, biochemical, DiFMUP fluorescence, 2 µM (AID 697). The settings on record: recombinant LYP, at 2 µM, active compounds read high, 0 = plate median, 100 = signal doubled.
Chain of Tyrosine-protein phosphatase non-receptor type 22 (Homo sapiens) (Q9Y2R2 whole entry, looked up): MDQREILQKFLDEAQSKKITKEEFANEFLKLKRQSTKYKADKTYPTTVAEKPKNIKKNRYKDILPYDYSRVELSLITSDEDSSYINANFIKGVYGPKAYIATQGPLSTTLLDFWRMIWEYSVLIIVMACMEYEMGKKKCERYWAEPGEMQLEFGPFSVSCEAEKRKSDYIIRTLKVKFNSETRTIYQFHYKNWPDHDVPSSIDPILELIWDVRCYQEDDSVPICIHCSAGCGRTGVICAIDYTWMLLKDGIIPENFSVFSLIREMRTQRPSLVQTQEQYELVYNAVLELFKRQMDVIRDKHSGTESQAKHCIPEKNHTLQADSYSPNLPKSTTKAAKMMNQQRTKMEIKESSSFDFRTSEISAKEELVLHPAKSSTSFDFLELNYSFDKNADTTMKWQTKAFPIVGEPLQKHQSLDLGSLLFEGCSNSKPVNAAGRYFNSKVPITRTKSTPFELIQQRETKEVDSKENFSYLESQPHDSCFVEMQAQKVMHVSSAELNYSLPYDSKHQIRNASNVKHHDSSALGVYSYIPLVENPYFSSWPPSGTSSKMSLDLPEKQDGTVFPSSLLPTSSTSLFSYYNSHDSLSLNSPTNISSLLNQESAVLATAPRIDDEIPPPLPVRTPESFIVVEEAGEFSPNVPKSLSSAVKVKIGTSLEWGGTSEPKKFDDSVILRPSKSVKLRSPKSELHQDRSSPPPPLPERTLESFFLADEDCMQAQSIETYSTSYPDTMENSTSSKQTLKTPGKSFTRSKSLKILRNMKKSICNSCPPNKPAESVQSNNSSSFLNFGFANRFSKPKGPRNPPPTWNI
Turning to `N#C/C(=C/c1ccc(Cl)cc1)NC(=O)c1ccccc1`, the activation is -6.7% (inactive). The result for `Cc1ccc(S(=O)(=O)NC(=O)COc2ccccc2C)cc1` reads -2.9% (inactive). The result for `CCOC(=O)C1=C(c2ccccc2)N=C2SCC(=O)N2C1c1ccc(O)c(OC)c1` (configuration not stated) reads 6.1% (inactive); that for `O=C(NC1CCC(O)CC1)c1ccc(S(=O)(=O)NCc2ccco2)cc1` (configuration not stated), 8.1% (inactive). In the case of `CCN(CC)C(=O)CC1(c2ccccc2OC)CCOC(C(C)C)C1` (configuration not stated) it was 4.3% (inactive); in that of `O=C(CCNS(=O)(=O)c1ccccc1C(F)(F)F)NCc1ccc2c(c1)OCO2`, 13.9% (inactive); in that of `O=C(CCCn1c(SCC(=O)c2ccccc2)nc2ccccc2c1=O)NCC1CCCO1` (configuration not stated), -4.2% (inactive). As to `CC(=O)NC1=NN(C(C)=O)C(C)(c2ccc(Cl)s2)S1` (configuration not stated), the activation was 5.6% (inactive).

As to `CSCCC(NS(=O)(=O)c1ccc2c(c1)oc(=O)n2C)C(=O)NC1CCCc2ccccc21` (configuration not stated), the activation is -8.6% (inactive). The result for `O=C(NCCCn1ccnc1)Nc1ccc(Cl)cc1Cl` reads 0.8% (inactive); that for `COCCn1c(=S)[nH]c2cc(C(=O)NCCc3ccc(OC)c(OC)c3)ccc2c1=O`, -10.7% (inactive). In the case of `COC(=O)/C=C/C(=O)NCc1ccco1` it was -5.4% (inactive); in that of `O=C(Cn1c(-c2cscn2)nc2ccccc21)Nc1ccc(Cl)cc1`, 3% (inactive); in that of `CCOc1ccccc1C(=O)NC1CC2CCCC(C1)N2Cc1ccccc1` (configuration not stated), -12.3% (inactive). The result for `CN(C)c1ccc(/C=C2\NC(=S)N(Cc3ccccc3)C2=O)cc1` reads -19.7% (inactive); that for `Cn1ncc2c(Nc3cccc4ccccc34)ncnc21`, -5% (inactive).

As for `CCOC1CS(=O)(=O)CC1OCC` (configuration not stated), the activation was 6.4% (inactive). The result for `CCCCCOC(=O)c1ccc(N2C(=O)C3C4C=CC(C4)C3C2=O)cc1` (configuration not stated) reads 12.4% (inactive); that for `Cc1nc(NC2=NC(C(=O)Nc3ccc(Cl)cc3)CC(=O)N2)nc2ccccc12` (configuration not stated), -2.8% (inactive).

In the case of `FC(F)(F)c1cc(C(F)(F)F)c2ccc(N3CCN(c4ccccc4)CC3)nc2n1`, the activation was 2.8% (inactive). The result for `CCOC(=O)N1CCN(Cc2nc(N)nc(Nc3ccc(C)cc3)n2)CC1` reads 7.7% (inactive); that for `CCSc1ccccc1C(=O)NCc1ccc(OC)cc1`, -18.7% (inactive); that for `CC(C)NC(=O)c1ccccc1S(=O)c1ccccc1C#N` (configuration not stated), 4% (inactive). The result for `CC(C)C(=O)NC(=S)Nc1ccccc1F` reads -2.4% (inactive); that for `COc1ccc(CNc2ccc3c(c2)CCC3)cc1OC`, -10.3% (inactive); that for `COc1ccc2c(c1)cc1n2CCN=C1NN`, 0.1% (inactive).

For `N#CCCn1cnc2ccccc21`, the activation is 2% (inactive). As to `CS(=O)(=O)N(Cc1ccc(Cl)cc1)c1ccc(C(=O)NCCSCc2ccco2)cc1`, the activation was 10.1% (inactive). In the case of `CCCCCCc1cc2cc(-c3nnc(-c4cccc(OC)c4)o3)c(=O)oc2cc1O` it was -30.3% (inactive); in that of `Cc1ccccc1OCc1nnc(SCC(=O)N2c3ccccc3Sc3ccc(Cl)cc32)o1`, 4.7% (inactive); in that of `O=C(NC1CC1)c1ccc2c(c1)NC(=O)c1ccccc1S2`, 3.4% (inactive). The result for `O=C(Nc1ccccc1)OCc1cn(-c2ccc(Cl)cc2)nn1` reads -1.5% (inactive). Turning to `COc1cc(C(=S)N2CCOCC2)cc(OC)c1OC(=O)c1cc([N+](=O)[O-])c(C)c([N+](=O)[O-])c1`, the activation was 7% (inactive).

With `CC(C)C(=O)Nc1ccc2c(c1)oc1ccccc12`, the activation is -1.6% (inactive). For `CC(=O)N/C(=C/c1ccc(Cl)cc1)C(=O)NCCc1c[nH]c2ccccc12`, the activation was -3% (inactive). `COC(=O)c1ccccc1NC(=O)Cc1ccccc1OC`: the activation was -0.7% (inactive). With `COc1ccc(NS(=O)(=O)c2ccc(NC(=S)NC(=O)CC(C)C)cc2)cc1`, the activation was 4.5% (inactive). In the case of `COC(=O)c1cccc(N(C(=O)c2ccco2)C(C(=O)NC2CCCC2)c2ccco2)c1` (configuration not stated), the activation was 6.5% (inactive). In the case of `CCN(CC)CCn1c2ccc(Cl)cc2c2nc(C)sc21` it was -0.1% (inactive); in that of `O=C1CC(C(F)(F)C(F)(F)C(F)(F)C(F)(F)F)=Nc2ccccc2N1`, 1.9% (inactive). Take `N#CCCn1ncc2ccccc21`: the activation was 44.2% (active). For the compound `COC(=O)c1cccc(-n2[nH]nnc2=S)c1`, the activation is -1.7% (inactive).

As to `COc1cc(C(=S)N2CCOCC2)cc(OC)c1OC(=O)c1cc([N+](=O)[O-])cc([N+](=O)[O-])c1`, the activation was -4.3% (inactive). On to `Cc1ccc(N2C(=O)CC(Sc3ncn[nH]3)C2=O)cc1` (configuration not stated), for which the activation was -8.7% (inactive). For `Cc1nn(Cc2ccccc2)c2c1C(c1ccccc1)C(C#N)=C(N)O2` (configuration not stated), the activation was -7.2% (inactive). In the case of `CC(=O)C1=C(C)NC(C)=C(C(C)=O)C1c1cn(-c2ccccc2)nc1-c1cccs1` it was -3.9% (inactive); in that of `COc1ccccc1C(=O)N1CC2(C)CC1CC(C)(C)C2` (configuration not stated), -6% (inactive); in that of `COc1cc(/C=C2/C(=O)ON=C2C)ccc1OCc1ccccc1F`, 6.2% (inactive).

Regarding `CC1(C)CC(=O)C=C(N2CCCC2)C1`, the activation is -1.1% (inactive). On to `Cc1ccc(-c2nn(-c3ccccc3)cc2/C=N/NC(=O)c2ccc3c(c2)OCO3)cc1`, for which the activation was -4.4% (inactive). On to `COc1ccc(OC)c(-n2nnnc2SCC(=O)Nc2cc(C)ccc2OC)c1`, for which the activation is 2.6% (inactive). In the case of `COc1ccccc1C(=O)Nc1ccc(NC(=O)c2ccco2)c(C)c1` it was 7.2% (inactive).
